# dFosB activator – mouse delta FosB homodimer activation | purified delta FosB, TAMRA-CDK5 oligo fluorescence polarization; percent of positive-control signal above neutral wells | AID 493131 | 340,000 compounds, 0.99% hits | activation, % at 25 µM | P13346;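 active = mean activation above about 17%, with every replicate also reaching it, limit read from the data, passing the limit was not always enough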
# Target sequence (P13346 whole entry, looked up): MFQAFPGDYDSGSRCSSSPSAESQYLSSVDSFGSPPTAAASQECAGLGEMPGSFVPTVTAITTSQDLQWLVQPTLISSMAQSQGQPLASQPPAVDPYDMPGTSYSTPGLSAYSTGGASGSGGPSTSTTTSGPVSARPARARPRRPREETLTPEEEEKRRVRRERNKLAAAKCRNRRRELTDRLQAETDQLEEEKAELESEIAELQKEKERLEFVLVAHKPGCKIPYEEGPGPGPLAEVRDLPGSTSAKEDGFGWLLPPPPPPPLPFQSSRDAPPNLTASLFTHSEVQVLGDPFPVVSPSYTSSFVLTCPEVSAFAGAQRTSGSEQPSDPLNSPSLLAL
# Beta2AR agonist – agonists of human beta-2 adrenergic receptor inducing internalization; Am2.2-beta2AR cells, FAP receptor internalization, flow cytometry; response, % (no concentration beside the values); 340,000 compounds, 0.43% hits; AID 504454;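 active = response above a set limit, near 3 SD of response in nonfluorescent compounds, cut at about 42% in these data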
# Dyrk1A ADPGlo – Dyrk1A (rat) kinase inhibition; inhibition, % at 12.5 µM; Q63470; ADP-Glo luminescence, NFATc1 peptide; 310,000 compounds, 0.43% hits; in the data active = inhibition above about 50%
# Bfl-1 A1 inh – inhibitors of the anti-apoptotic protein A1, read as caspase activation | MEF A1-2A-BIM cells, Caspase-Glo 3/7 luminescence, 3 h; percent of clofoctol response, vehicle zero | caspase activation, % (test concentration not listed) | 330,000 compounds, 0.066% hits | AID 2462;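 active = over half of replicate activation scores above 10%, or exactly half above 10 with the replicate mean above 10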
# B2AR ag CP1 – human beta-2 adrenergic receptor agonism, cherry pick; shares compounds with Beta2AR agonist; Am2.2-beta2AR cells, FAP surface receptor, flow cytometry; stronger effect = lower value; percent response (surface receptor), % at 10 µM; 1,100 compounds, 25% hits; AID 540358;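 active = surface receptor percent response at or below 58%, roughly 3 SD from nonfluorescent compounds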
# B2AR FAP counter – fluorescence artifact in beta-2AR agonist FAP counterscreen | Am2.2 cells, FAP fluorogen flow cytometry; stronger effect = lower value | 1,100 tested, under 10 active | calls only at 10 µM | AID 588765 | shares compounds with Beta2AR agonist;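 active = percent response below a set limit in fluorescence channel 1 and below 50% in channel 8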
# Numbers stand for hits; i = inactive; nt = not tested or not shown; + = active, no number. Hits are enriched below; roughly 1.6% of the tested compounds scored in any of these assays.
SMILES,dFosB activator,Beta2AR agonist,Dyrk1A ADPGlo,Bfl-1 A1 inh,B2AR ag CP1,B2AR FAP counter
COC(=O)C1=C(c2ccccc2OCc2ccccc2)C[C@@H]2CC[C@H]1N2C(=O)NCc1ccc([N+](=O)[O-])cc1,i,i,i,i,nt,nt
COc1ccc(CC(C)NCCC(c2ccccc2)c2ccccc2)cc1 (stereo not given),i,i,i,i,i,i
Cc1ccccc1NC(=NCCCN1CC1)Nc1ccccc1C,i,i,nt,nt,nt,nt
Brc1ccc2c(c1)C(OC1CN3CCC1CC3)c1ccccc1CS2 (stereo not given),i,50,i,i,i,i
CC(C)n1c(O)c(C2c3cc(Cl)ccc3Oc3[nH]c(=O)n(C(C)C)c(=O)c32)c(=O)[nH]c1=O (stereo not given),i,59,i,nt,48,+
COc1ccc(CC2NCC(O)C2OC(C)=O)cc1 (stereo not given),i,110,i,nt,20,+
CCCCNC(C)Cc1ccccc1 (stereo not given),i,i,i,nt,nt,nt
CCC1CN1P1(=O)OCC(C)([N+](=O)[O-])CO1 (stereo not given),i,i,i,nt,nt,nt
COc1ccc(OC)c2c1CCC1NCCOC21 (stereo not given),i,i,i,i,i,i
CC[n+]1c(/C=C/N(C)c2ccccc2)sc2ccc(Cl)cc21,i,i,nt,i,nt,nt
Cc1ccnc(NC(=O)CCCc2ccc(N(CCCl)CCCl)cc2)n1,i,i,i,nt,nt,nt
CC[n+]1c(/C=C/C=C/c2ccc(N(C)C)cc2)sc2ccccc21,155,46,i,i,i,i
CCOCC1(CCc2ccccc2)C(=O)NC(=S)NC1=O,i,i,i,nt,nt,nt
Cc1c(N=Cc2c(O)n(CCc3ccccc3)c(=O)[nH]c2=O)c(=O)n(-c2ccccc2)n1C,i,i,i,i,nt,nt
CC(NCc1ccccc1Cl)C(O)c1ccccc1 (stereo not given),i,i,i,i,i,i
O=C1NC(=O)C2(CCN(c3ccccc3)CC2)C(=O)N1,i,i,i,nt,nt,nt
COc1cc(C(O)CNC(C)C)cc(F)c1OC (stereo not given),i,i,i,i,i,i
FC(F)(F)c1ccccc1CNCCc1c[nH]c2ccccc12,i,i,i,i,nt,nt
CCOP(=O)(CCP(=O)(OCC)OCC)OCC.C[CH2][Sn]([Cl])([Cl])[CH2]C,i,i,i,nt,nt,nt
CCC(=O)Nc1ccc(Cl)c(Cl)c1,i,i,i,nt,nt,nt
CCOC(=O)c1cc2c(cn1)[C@@H](CCO)NC2,i,i,i,nt,nt,nt
CCOc1cc(CNC(C)C(O)c2ccccc2)cc(Cl)c1OCC (stereo not given),i,i,i,i,i,i
CC(NCc1ccc(Cl)c(Cl)c1)C(O)c1ccccc1 (stereo not given),i,i,i,i,i,i
CCCCCCn1c(O)c(C=Nc2c(C)n(C)n(-c3ccccc3)c2=O)c(=O)[nH]c1=O,i,48,i,i,48,i
CC(NCc1ccccc1C(F)(F)F)C(O)c1ccccc1 (stereo not given),i,i,i,i,i,i

# Screening results (PubChem)
